High-throughput results from PubChem.
Only some compounds are listed: those with a hit (about 17% of all), similar ones and a draw of the others.
ClpP mod = qHTS Assay for Activators of ClpP; ATP-dependent Clp protease proteolytic subunit (Bacillus subtilis (strain 168)), P80244; purified B. subtilis ClpP, FRET peptide cleavage, 20 min; Potency, µM (series often up to 57.5 µM), inactives show at the highest dose activity change, negative = active; 1.9% of 340,000 active; active = well fitted falling curve with a large enough effect; inconclusive = small, poorly fitted or top-dose-only effect; inactive = no such curve, though single readings can be large or run the other way; note: the source files actives as falling curves though it sought activators and does not explain the sign; nearly all actives have a fitted effect of over 65% in size
Target sequence (P80244 whole entry, looked up): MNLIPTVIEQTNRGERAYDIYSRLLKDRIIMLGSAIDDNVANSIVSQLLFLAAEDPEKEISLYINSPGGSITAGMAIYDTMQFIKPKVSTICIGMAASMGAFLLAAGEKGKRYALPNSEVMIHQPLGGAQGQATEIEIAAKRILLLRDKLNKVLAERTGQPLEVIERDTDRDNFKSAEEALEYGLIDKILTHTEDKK
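FRET quenching reversal measured ClpP activation: 10 microg/mL B. subtilis ClpP at pH 8 with the FRET-FV decapeptide, read at 430 nm after 320 nm excitation. The 20-min minus 0-min signal was scaled between DMSO/no-enzyme wells and ADEP (5.8 microM final).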
TDP1 inh = qHTS Assay for Inhibitors of Tyrosyl-DNA Phosphodiesterase (TDP1); Tyrosyl-DNA phosphodiesterase 1 (Homo sapiens), Q9NUW8; recombinant TDP1, AlphaScreen DNA substrate cleavage; Potency, µM (top dose mostly 130 µM), for the others: at the top dose activity change, negative = inhibition, actives largely listed as inhibitors; 0.28% of 350,000 active; AID 485290, 2010; note: % is set by controls: 0 for no effect and ±100 for the full control effect; nearly all actives have a fitted effect of over 40% in size
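E. coli-derived human Tdp1, 1 nM final. Cpd preinc 15 min RT; substrate 15 nM final, 5 min RT; AS bead mix 10 ug/ml final, 10 min RT. Signal loss = tyrosine-FITC cleavage. No-enzyme wells = max signal.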
DT40 TDP1 no CPT = qHTS for Inhibitors of human tyrosyl-DNA phosphodiesterase 1 (TDP1): qHTS in cells in absence of CPT. DT40 Tdp1-/- hTDP1 cells, no CPT, ATP luminescence, 48 h. Potency, µM (highest dose often 46.2 µM), inactives show at the top dose activity change, negative = growth inhibition, usual class: inhibitors. 15% of 420,000 active; note: % is set by controls: 0 for no effect and ±100 for the full control effect; nearly all actives have a fitted effect of over 55% in size
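Camptothecin absent (DMSO only). Human TDP1-complemented DT40 knockout cells, 400 cells/well, 37 °C for minimum 48 hr; ATP measured via CellTiter-Glo, 30 min dark incubation, luminescence.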
DT40 TDP1 CPT = qHTS for Inhibitors of human tyrosyl-DNA phosphodiesterase 1 (TDP1): qHTS in cells in presence of CPT. chicken DT40 Tdp1-/-;hTDP1 cells + 20 nM CPT, ATP luminescence, 48 h. Potency, µM (top dose mostly 46.2 µM), for the others: at the top dose activity change, negative = growth inhibition, most hits filed as inhibitors. 12% of 420,000 active; note: % is set by controls: 0 for no effect and ±100 for the full control effect; nearly all actives have a fitted effect of over 55% in size
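Cell growth measured by CellTiter-Glo luminescence after a minimum 48 h, 37 C compound exposure with 20 nM CPT in Tdp1-knockout DT40 cells stably expressing hTDP1, seeded 400/well; qHTS titration format.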
Starred values were filed as active, the others as inactive; ? = inconclusive; nt = not tested or not shown; [ ] = another dose, or the depositor's remark. Unless noted, calls come from the whole dose curve; as a rule, active = well fitted curve in the direction sought with a large enough effect; inconclusive = small, poorly fitted or top-dose-only effect, or another doubt; inactive = no such curve, though single readings can be large; an effect the other way counts as inactive or inconclusive. Potency is the fitted concentration of half-maximal effect.

SMILES | ClpP mod | TDP1 inh | DT40 TDP1 no CPT | DT40 TDP1 CPT
C=CCn1c(SCC(=O)N2CCc3ccccc3C2)nc2sc(C)c(C)c2c1=O | -1% | 0% | ? | 18µM*
COC(=O)c1ccc(COc2ccc(C3C4=C(CCCC4=O)Nc4onc(C)c43)cc2)cc1 (configuration not stated) | 28µM* | 9% | -30% | ?
Cc1ccc(C)c(CNc2ccc(S(=O)(=O)N3CCCCC3)cc2)c1 | -17% | 0% | 21µM* | 15µM*
COc1ccc(OC)c(NC(=O)Cc2csc(NC(=O)Nc3ccccc3OC)n2)c1 | -3% | nt | 21µM* | ?
CCCNC(=O)Nc1nc(CC(=O)OCC)cs1 | -1% | 5% | -4% | -1%
Cc1cc(C)c2c(-n3cccc3)c(C(=O)NCc3cccc(F)c3)sc2n1 | -1% | 6% | -27% | -2%
COc1ccccc1Cn1ccn(Cc2ccc(C)cc2)c(=O)c1=O | -2% | 5% | ? | ?
COc1ccc(NC(=O)Cn2cc(C(=O)C3CC3)c3ccccc32)cc1 | -1% | 3% | -3% | 3%
CC(=O)c1ccc(-c2nc3ccccc3n2C)o1 | 20% | 0% | ? | ?
NC(=O)N/N=C/c1ccc(OCc2cccc(Cl)c2)cc1 | nt | -1% | 1% | 1%
C=C(CO)C1Cc2c(ccc3c2OC2COc4cc(OC)c(OC)cc4C2C3=O)O1 (configuration not stated) | nt | 19% | 0.24µM* | 0.3µM*
CCN(CCc1ccccc1)c1ccc2c(c1)C1CC2CCN1Cc1ccccc1 (configuration not stated) | -2% | nt | 5.8µM* | 6.5µM*
COc1ccc(CN(Cc2cc3cc4c(cc3[nH]c2=O)OCO4)C(=O)NC2CCCCC2)cc1 | 22µM* | 3% | 23µM* | 18µM*
Cc1nc(Br)c(Br)n1Cc1ccccc1 | 0% | nt | 21µM* | ?
CCc1cccc(NC(=O)c2nc(-c3ccncc3)no2)c1 | -2% | 4% | -19% | ?
COc1cccc(C(=O)Nc2cccc(-c3nc4ncccn4c3C)c2)c1 | -26% | 3% | ? | ?
Cc1nn(-c2ccccc2)c(Cl)c1CN(C(=O)CCl)c1cccc2ccccc12 | -2% | 5% | 6.5µM* | 5.8µM*
O=C(c1ccccc1Br)N(Cc1ccccc1)c1ccccc1 | nt | -11% | 12µM* | 21µM*
CCn1c2c(c(=O)n3ncc(C(=O)Nc4ccc(F)c(Cl)c4)c13)CN(Cc1ccc(OC)cc1)CC2 | 5% | 2% | ? | ?
Cc1ccccc1-n1nnnc1SCC(=O)NC1CC1 | nt | 0% | -14% | 18%
CN1CCN(c2ncc3nc(-c4cccs4)c(=O)n(C[C@H]4CCCO4)c3n2)CC1 | nt | nt | 5.2µM* | 12µM*
CN(C)CC1CCCCC1OC(=O)c1ccc(S(=O)(=O)N(C)c2ccccc2)cc1 (configuration not stated) | nt | 0% | -18% | -16%
COc1cccc(-c2noc(-c3cc4ccccc4oc3=O)n2)c1OC | ? | 3% | -15% | -8%
CCCc1cc(C(=O)N2CCCC(C(=O)c3cc(C)c(OC)c(C)c3)C2)n(C)n1 (configuration not stated) | -4% | 1% | ? | -42%
CCc1ccc(NC(=O)CN2C(=O)CC(c3ccccc3)Sc3ccccc32)cc1 (configuration not stated) | -5% | -1% | nt | nt
SMILES | ClpP mod | TDP1 inh | DT40 TDP1 no CPT | DT40 TDP1 CPT
O=c1[nH]nc(Br)c(=O)n1C(c1ccccc1)c1ccccc1 | -1% | nt | ? | 21µM*
CC1(C(=O)NCc2ccco2)Cc2c(-c3cccc(C(F)(F)F)c3)ccnc2O1 (configuration not stated) | -2% | nt | 2.9µM* | 2.6µM*
COc1ccccc1C(=O)Nc1ccc(Oc2nnc(-c3ccc(C)cc3)c3ccccc23)cc1 | 1% | 5% | ? | ?
Cc1ccncc1CNC(=O)c1ccccc1 | nt | nt | -5% | 39%
NC(=O)c1ccc2c(=O)n3c(-c4cc(Cl)c(N)c(Cl)c4)csc3nc2c1 | -23% | 79µM* | 18µM* | 16µM*
Cc1ccc(C=Nc2ccccc2C(=O)Nc2ccccc2)cc1 | 28µM* | 2% | 12µM* | ?
CCN(CC)C(=O)c1cn(CCC#N)nc1-c1ccc(F)cc1 | 0% | 0% | ? | 7%
Cc1ccc(-c2nc3c(c(=O)[nH]c(=O)n3Cc3ccccc3)n2C)o1 | 4% | 40µM* | -6% | -26%
COCCN(Cc1ccccc1)C(=O)c1c(C)nn(-c2ccccc2)c1C | nt | 5% | -21% | 17%
CCCSc1ncc(Cl)c(C(=O)Nc2sc3c(c2C(=O)NCC)CCCC3)n1 | -1% | -1% | ? | ?
CCN1CCN(Cc2c(O)ccc3c(C)c(-c4ccc(OC)cc4)c(=O)oc23)CC1 | 4% | 3% | 23µM* | ?
O=C(NCc1cccc(Br)c1)C1CC(c2ccccc2C(F)(F)F)=NO1 (configuration not stated) | 0% | 1% | 18µM* | ?
Nc1nc(OCC2CCCCC2)c2[nH]cnc2n1 | 1% | 14% | ? | -12%
Cc1cccn2c(=O)c3cc(C(=O)NCCc4ccccc4)c(=N)n(CCCn4ccnc4)c3nc12 | 18µM* | 7% | ? | ?
CC(C)(C)NC(=O)C(c1ccc(C(F)(F)F)cc1)n1c(=O)c(-c2ccccc2)nc2ccccc21 (configuration not stated) | ? | nt | ? | 18µM*
COCCNC(=O)c1cnc2sc(N3CCCCC3)nn2c1=O | 4% | -3% | -4% | 1%
COc1ccc2c(c1)CC(NC(=O)Nc1ccc(NC(C)=O)cc1)CO2 (configuration not stated) | 1% | 5% | -7% | -5%
O=C(CN1CCN(S(=O)(=O)c2ccc(Br)cc2)CC1)N/N=C/c1cccnc1 | -12% | 1% | -15% | ?
Cc1cccc(C)c1NC(=O)C(C1CC1)n1c(-c2ccc(-c3ccccc3)cc2)nc2ccccc21 (configuration not stated) | 4% | nt | ? | ?
COc1ccc(OCCOc2ccc(N(C)S(=O)(=O)c3ccccc3)cc2)cc1 | 1% | 0% | ? | ?
Cn1c(=O)c([N+](=O)[O-])c(NCCc2ccccc2)c2ccccc21 | 1% | 5% | 16µM* | ?
O=c1cc(-c2ccsc2)oc2cc(-c3ccc4c(c3)OCO4)ccc12 | -8% | 7.1µM* | ? | 18µM*
CCOC(=O)c1c(C)[nH]c(C(=O)OCC(=O)NCc2ccco2)c1C | 2% | nt | 23µM* | 18µM*
C=C1CCC[C@]2(C)C[C@H]3OC(=O)[C@H](CNCCc4ccccc4OC)C3CC12 (some centres not stated) | nt | -6% | ? | ?
CCOC(=O)c1nnc(-c2ccc(C)cc2)nc1Sc1ccccc1Cl | -1% | -12% | 16µM* | ?
COc1ccccc1NC(=O)c1sc(-c2ccc(Cl)cc2)cc1N | ? | -5% | 18µM* | ?
